# In paper PMC7862700, “An all-to-all approach to the identification of sequence-specific readers for epigenetic DNA modifications on cytosine”:
# Key:
# Experiment in all cases: DAPPL (digital affinity profiling via proximity ligation, sequencing); 10 mM Tris-HCl pH 7.5, 50 mM NaCl, 1 mM DTT, 4% glycerol, room temperature, 30 min; GST-TFs on glutathione beads, 16-mer random dsDNA library, 0.1% formaldehyde crosslink after washing; high values mean tight binding
# [1] = biological target: T1, FEV (Homo sapiens, UniProt Q99581 1-238); settings: protein: recombinant; tags: N-terminal GST; dsDNA, one strand shown
# T1 sequence: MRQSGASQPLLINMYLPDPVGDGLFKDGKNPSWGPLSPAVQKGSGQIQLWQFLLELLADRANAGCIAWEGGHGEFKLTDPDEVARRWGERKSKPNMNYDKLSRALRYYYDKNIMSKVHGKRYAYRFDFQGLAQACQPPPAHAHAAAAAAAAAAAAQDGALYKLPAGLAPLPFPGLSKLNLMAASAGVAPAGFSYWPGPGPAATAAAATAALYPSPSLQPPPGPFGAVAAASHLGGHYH
# Outline: (§1)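 Beads coated with glutathione captured GST-fused human transcription factors that had been expressed in yeast, and the factors were then given DNA barcodes and pooled with a tag-only sample. The pools were incubated with 200 nmole of a random double-stranded 16-mer DNA library in Tris/NaCl/DTT/glycerol buffer for 30 min at room temperature, washed, crosslinked with 0.1% formaldehyde and proximity-ligated with BsaI/T4 ligase at 37 °C for 1 h. PCR amplification and Illumina NextSeq500 sequencing came last. Binding signal is each hexamer's read frequency for a factor divided by its frequency for the tag-only sample.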
# [2] = biological target: ETV5 (Homo sapiens, UniProt P41161 1-510); settings: protein: recombinant; tags: N-terminal GST; dsDNA, one strand shown
# Outline: as §1
# [3] = biological target: HSF1 (Homo sapiens, UniProt Q00613 1-529); settings: protein: recombinant; tags: N-terminal GST; chain copies: 3; dsDNA, one strand shown
# Outline: as §1
# [4] = biological target: T2, SPIC (Homo sapiens, UniProt Q8N5J4 1-248); settings: protein: recombinant; tags: N-terminal GST; dsDNA, one strand shown
# T2 sequence: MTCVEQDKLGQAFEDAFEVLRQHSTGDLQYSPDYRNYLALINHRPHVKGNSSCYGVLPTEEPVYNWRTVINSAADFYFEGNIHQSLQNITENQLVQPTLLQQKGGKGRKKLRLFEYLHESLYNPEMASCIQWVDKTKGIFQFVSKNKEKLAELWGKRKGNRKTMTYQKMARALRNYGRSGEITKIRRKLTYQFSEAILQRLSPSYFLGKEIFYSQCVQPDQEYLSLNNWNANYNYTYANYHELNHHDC
# Outline: as §1
# [5] = biological target: ELF4 (Homo sapiens, UniProt Q99607 1-663); settings: protein: recombinant; tags: N-terminal GST; dsDNA, one strand shown
# Outline: as §1
# [6] = biological target: T3, ELK4 (Homo sapiens, UniProt P28324-2 1-405); settings: protein: recombinant; tags: N-terminal GST; dsDNA, one strand shown
# T3 sequence: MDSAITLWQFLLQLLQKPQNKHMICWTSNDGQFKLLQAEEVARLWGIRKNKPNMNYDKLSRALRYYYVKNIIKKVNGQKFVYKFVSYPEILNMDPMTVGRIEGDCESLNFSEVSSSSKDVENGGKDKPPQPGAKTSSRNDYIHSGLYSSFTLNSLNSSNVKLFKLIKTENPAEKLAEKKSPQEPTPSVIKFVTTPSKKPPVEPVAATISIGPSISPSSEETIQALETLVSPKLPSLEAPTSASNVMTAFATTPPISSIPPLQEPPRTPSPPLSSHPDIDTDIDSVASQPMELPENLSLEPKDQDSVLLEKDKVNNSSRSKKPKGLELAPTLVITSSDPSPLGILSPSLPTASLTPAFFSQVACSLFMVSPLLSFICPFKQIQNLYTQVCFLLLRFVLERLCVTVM
# Outline: as §1
# [7] = biological target: T4, ETV2 (Homo sapiens, UniProt O00321 1-342); settings: protein: recombinant; tags: N-terminal GST; dsDNA, one strand shown
# T4 sequence: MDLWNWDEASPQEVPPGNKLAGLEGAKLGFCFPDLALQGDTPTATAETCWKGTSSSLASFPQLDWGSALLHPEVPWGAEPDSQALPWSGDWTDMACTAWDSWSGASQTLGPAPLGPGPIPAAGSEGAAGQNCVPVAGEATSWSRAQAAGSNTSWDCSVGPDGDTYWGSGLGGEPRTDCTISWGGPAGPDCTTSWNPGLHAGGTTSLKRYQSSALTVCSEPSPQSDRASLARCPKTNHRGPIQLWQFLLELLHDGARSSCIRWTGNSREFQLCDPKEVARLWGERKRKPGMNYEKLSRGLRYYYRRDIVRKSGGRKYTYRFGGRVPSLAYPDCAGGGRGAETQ
# Outline: as §1
# [8] = biological target: T5, ELF3 (Homo sapiens, UniProt P78545 1-371); settings: protein: recombinant; tags: N-terminal GST; dsDNA, one strand shown
# T5 sequence: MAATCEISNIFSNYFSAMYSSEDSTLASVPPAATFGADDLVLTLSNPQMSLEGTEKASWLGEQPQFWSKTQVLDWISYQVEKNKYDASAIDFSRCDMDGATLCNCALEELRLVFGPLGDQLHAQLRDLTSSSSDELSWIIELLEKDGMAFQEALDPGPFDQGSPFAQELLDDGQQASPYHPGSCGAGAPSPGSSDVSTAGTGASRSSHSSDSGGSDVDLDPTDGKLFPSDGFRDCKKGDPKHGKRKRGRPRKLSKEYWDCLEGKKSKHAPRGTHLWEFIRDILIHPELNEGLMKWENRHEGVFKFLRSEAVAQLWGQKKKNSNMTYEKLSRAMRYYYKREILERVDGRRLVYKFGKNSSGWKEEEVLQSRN
# Outline: as §1
# [9] = biological target: CRX (Homo sapiens, UniProt O43186 1-299); settings: protein: recombinant; tags: N-terminal GST; dsDNA, one strand shown
# Outline: as §1
# Chain of ELF4 (Q99607 whole entry): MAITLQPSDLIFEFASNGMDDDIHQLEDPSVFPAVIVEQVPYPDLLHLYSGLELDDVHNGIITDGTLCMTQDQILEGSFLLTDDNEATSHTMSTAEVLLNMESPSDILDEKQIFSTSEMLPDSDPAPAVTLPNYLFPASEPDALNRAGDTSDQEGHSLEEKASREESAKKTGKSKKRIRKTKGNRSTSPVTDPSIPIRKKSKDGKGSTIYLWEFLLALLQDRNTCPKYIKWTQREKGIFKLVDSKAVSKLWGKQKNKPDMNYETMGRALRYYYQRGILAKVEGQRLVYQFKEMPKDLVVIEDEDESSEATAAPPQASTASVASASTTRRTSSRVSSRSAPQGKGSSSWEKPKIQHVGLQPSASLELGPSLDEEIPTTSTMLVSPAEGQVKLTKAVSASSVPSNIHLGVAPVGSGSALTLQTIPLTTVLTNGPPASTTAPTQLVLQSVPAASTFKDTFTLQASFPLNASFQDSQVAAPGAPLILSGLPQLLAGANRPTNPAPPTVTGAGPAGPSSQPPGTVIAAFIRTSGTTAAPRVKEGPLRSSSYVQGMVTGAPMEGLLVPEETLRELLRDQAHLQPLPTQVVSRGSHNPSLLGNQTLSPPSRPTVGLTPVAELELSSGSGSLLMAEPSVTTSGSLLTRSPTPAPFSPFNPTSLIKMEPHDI
# Chain of CRX (O43186 whole entry): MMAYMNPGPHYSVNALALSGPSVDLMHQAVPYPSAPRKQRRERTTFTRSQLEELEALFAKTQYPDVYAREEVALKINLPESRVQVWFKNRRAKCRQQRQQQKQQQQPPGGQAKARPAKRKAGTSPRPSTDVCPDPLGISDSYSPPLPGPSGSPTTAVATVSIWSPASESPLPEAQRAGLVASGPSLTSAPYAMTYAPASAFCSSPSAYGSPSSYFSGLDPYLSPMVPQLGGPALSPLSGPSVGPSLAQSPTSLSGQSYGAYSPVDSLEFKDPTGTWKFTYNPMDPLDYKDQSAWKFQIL
# Chain of HSF1 (Q00613 whole entry): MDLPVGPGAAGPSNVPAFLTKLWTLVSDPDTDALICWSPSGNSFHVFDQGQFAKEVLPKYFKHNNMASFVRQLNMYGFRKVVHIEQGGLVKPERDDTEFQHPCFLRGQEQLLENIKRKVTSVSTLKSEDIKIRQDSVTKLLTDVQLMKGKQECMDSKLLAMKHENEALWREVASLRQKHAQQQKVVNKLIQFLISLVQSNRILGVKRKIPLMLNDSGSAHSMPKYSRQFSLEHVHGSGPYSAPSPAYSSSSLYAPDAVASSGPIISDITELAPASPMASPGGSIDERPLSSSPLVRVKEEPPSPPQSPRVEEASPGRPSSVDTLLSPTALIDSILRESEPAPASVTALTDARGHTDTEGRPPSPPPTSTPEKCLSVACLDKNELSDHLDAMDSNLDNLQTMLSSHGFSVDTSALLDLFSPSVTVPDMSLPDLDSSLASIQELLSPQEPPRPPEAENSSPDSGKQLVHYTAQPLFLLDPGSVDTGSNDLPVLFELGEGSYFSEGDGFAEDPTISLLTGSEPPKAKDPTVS
# Chain of ETV5 (P41161 whole entry): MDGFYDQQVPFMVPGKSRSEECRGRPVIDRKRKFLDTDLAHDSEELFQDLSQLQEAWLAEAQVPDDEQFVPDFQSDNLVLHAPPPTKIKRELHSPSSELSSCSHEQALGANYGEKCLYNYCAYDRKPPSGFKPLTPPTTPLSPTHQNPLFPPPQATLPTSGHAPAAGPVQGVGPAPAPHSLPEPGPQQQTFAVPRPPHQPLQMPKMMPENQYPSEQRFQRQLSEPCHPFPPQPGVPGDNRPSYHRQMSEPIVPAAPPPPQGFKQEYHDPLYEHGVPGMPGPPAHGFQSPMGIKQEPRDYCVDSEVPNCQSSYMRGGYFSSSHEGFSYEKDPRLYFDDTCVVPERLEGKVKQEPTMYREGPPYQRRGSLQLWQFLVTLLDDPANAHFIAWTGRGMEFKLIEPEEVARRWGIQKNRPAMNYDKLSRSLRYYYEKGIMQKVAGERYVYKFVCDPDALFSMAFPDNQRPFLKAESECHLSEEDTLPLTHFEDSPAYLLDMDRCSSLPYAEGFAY
sequence,measurement,setting,value
TATGCA,binding signal,[1],"1.26 fold enrichment (6-mer frequency, TF over GST control)"
same,binding signal,[2],"1.18 fold enrichment (6-mer frequency, TF over GST control)"
same,binding signal,[3],"1.1 fold enrichment (6-mer frequency, TF over GST control)"
same,binding signal,[4],"1.24 fold enrichment (6-mer frequency, TF over GST control)"
same,binding signal,[5],"1.27 fold enrichment (6-mer frequency, TF over GST control)"
same,binding signal,[6],"1.37 fold enrichment (6-mer frequency, TF over GST control)"
same,binding signal,[7],"1.37 fold enrichment (6-mer frequency, TF over GST control)"
same,binding signal,[8],"1.25 fold enrichment (6-mer frequency, TF over GST control)"
same,binding signal,[9],"1.22 fold enrichment (6-mer frequency, TF over GST control)"
